Screening data deposited in PubChem by several laboratories.
Compounds with a hit are over-represented: about 0.75% of the library has one in this group of screens.
Mtb BioA inh: BioA (M. tuberculosis) enzyme inhibition. purified M. tuberculosis BioA enzyme, plate reader. inhibition, % at 9.99 µM. 0.096% of 360,000 active; in the data active = inhibition above about 40%
Yp Topo-I inh: blocks Yersinia pestis topoisomerase I activity; Y. pestis Topo-I cleavage product accumulation, plate reader; activity, % at 10 µM; 0.064% of 360,000 active; AID 504884; in the data active = activity above about 50%, passing the limit was not always enough
TcdB inh: inhibitors of Clostridioides difficile toxin B glycohydrolase; P18177; TcdB glycohydrolase enzymatic assay, plate reader; inhibition, % at 9.99 µM; 0.24% of 350,000 active; in the data active = inhibition above about 10%
Mtb hypoxia rep: reduces hypoxia-regulated biosensor signal in M. tuberculosis. fluorescence inhibition, % (concentration not given with the values). M. tuberculosis hypoxia-regulated fluorescent reporter, fluorescence. 0.1% of 300,000 active; in the data active = fluorescence inhibition mostly above about 23%, no sharp cut-off; inactive = mostly below about 17%
RN4220 kill: kills Staphylococcus aureus RN4220; inhibition, % (no concentration beside the values); S. aureus RN4220 growth, OD600, 16 h; 0.33% of 330,000 active; in the data active = inhibition above about 85%;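 also: plate controls were untreated cells for no effect and reference antibiotic for full effect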
Sa ugtP lethal: compounds lethal to S. aureus RN4220 ugtP deletion mutant; OD600 growth, 16 h; growth inhibition, % (no concentration beside the values); 0.54% of 330,000 active; AID 1259309; in the data active = growth inhibition above about 68%;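 also: plate controls were untreated wells for no effect and antibiotic for full effect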
Active calls of the source: *; nt = no result shown; + = active, no number; ! = a repeat was not active.

SMILES	Mtb BioA inh	Yp Topo-I inh	TcdB inh	Mtb hypoxia rep	RN4220 kill	Sa ugtP lethal
CC(=NNC(=O)NC1CCCCC1)c1ccc(Cl)s1	nt	nt	nt	22.4	4.5	-9.7
O=C(NC(=S)Nc1ccc(O)cc1)c1cncc(Br)c1	nt	0.0	14.6*	-2.7	3.9	58.6
Cc1cccc2c1NC(=O)/C2=C\C(=O)c1cccs1	-1.2	-6.3	nt	15.6	96.6*	97.6*
CCOc1ccc(NC(=O)CSc2nnc(C3CC3)n2C2CC2)cc1	-1.0	2.0	1.0	9.8	4.0	0.1
COc1cc(C(=O)OC(C)C(=O)NC(=O)NC2CCCCC2)ccc1OC(F)F (centres undefined)	-0.2	12.1	-1.6	3.8	52.2	90.9*
COC(=O)CN1C(=O)C2C(c3ccc(C)o3)N3C(=O)CN(Cc4ccccn4)C(=O)[C@@]3(C)C2C1=O (some centres undefined)	nt	nt	nt	1.1	4.6	-1.1
CCCCn1c(CN2CCN(C(=O)c3ccco3)CC2)nc2c1c(=O)n(C)c(=O)n2C	1.2	-1.6	10.3*	1.0	-7.6	-8.5
COc1ccccc1C=C1SC(=S)NC1=O	nt	-5.5	10.6*	nt	nt	nt
Cn1nc(-c2ccc(Cl)cc2)nc2c(=O)n(C)c(=O)nc1-2	1.8	nt	nt	8.5	100.4*	100.5*
COc1ccccc1NC(=S)NC(=O)/C=C/c1cccs1	nt	-6.1	0.2	-6.6	90.4	+
CN1C(=O)CSc2ccc(NC(=O)N3CCc4ccccc43)cc21	-4.2	-1.1	16.5*	8.3	6.9	1.1
COC(=O)C1=C(c2cc3ccccc3o2)CC2CCC1N2C(=O)NCc1ccco1 (centres undefined)	nt	nt	nt	9.5	1.5	-4.7
NC1=NC[C@@H](Cc2ccc(O)cc2)N1CCc1cccc(F)c1	-1.4	-7.3	1.3	nt	nt	nt
C=CCn1c(=O)c(C(=O)Nc2cccnc2)c(O)c2ccccc21	2.6	1.3	nt	nt	98.8*	61.2
O=C1NC(=O)/C(=C/c2ccc(O)cc2)S1	nt	-0.2	27.0*	nt	nt	nt
COc1ccc(-c2cc3nc(-c4ccccc4)cc(N4CCC(O)CC4)n3n2)cc1	nt	24.7	nt	-5.0	-10.3	89.6*
COc1cc(C=NNc2cccc(C)c2)cc(Br)c1O	nt	nt	nt	-2.2	53.7	96.0*
CC(=O)c1cccc(NC(=O)CCc2nnc3ccc(NCc4ccc5c(c4)OCO5)nn23)c1	nt	72.9*	0.2	-13.2	-0.2	-0.1
O=C(Nc1cccc(O)c1)c1ccc2c(c1)C(=O)N(Cc1ccco1)C2=O	0.2	-6.9	1.1	6.7	3.6	-3.6
N#CC1=C(N)Oc2n[nH]c(-c3ccccc3)c2C12C(=O)Nc1ccccc12 (centres undefined)	0.5	3.5	nt	10.8	24.0	-1.9
O=C(c1cc(Br)c(Br)s1)N1CCN(C/C=C/c2ccccc2)CC1	-2.5	58.0*	nt	nt	-0.8	9.0
COc1cc(/C(C)=N/NC(=O)CSc2nnc(C)s2)ccc1O	2.4	3.3	10.7*	nt	nt	nt
CC1CN(C(C)CO)C(=O)c2cc(NC(=O)C3CCCCC3)ccc2OC1CN(C)S(=O)(=O)c1ccccc1 (centres undefined)	nt	nt	nt	-2.1	-1.0	-18.5
C#CCOCCOCCOCCNc1nc(N2CCN(C(=O)C(C)n3cc(CCCN=C(N)N)nn3)CC2)nc(N2CCN(C(=O)C(C)n3cc(CCCN=C(N)N)nn3)CC2)n1 (centres undefined)	nt	nt	nt	10.6	3.3	3.2
COc1ccc([C@H]2CC(=O)C=C(c3cc(Cl)ccc3C)C2)cc1	-2.4	41.9	0.8	nt	nt	nt
SMILES	Mtb BioA inh	Yp Topo-I inh	TcdB inh	Mtb hypoxia rep	RN4220 kill	Sa ugtP lethal
Cc1ccc2nc(SCC(=O)NN=Cc3ccc(C(=O)O)cc3)cc(C)c2c1	nt	nt	nt	2.0	3.3	0.7
CSc1ccc(/C=N/N2CCN(Cc3ccc(Cl)cc3)CC2)cc1	1.8	-8.7	10.9*	nt	nt	nt
O=C(NN=Cc1ccoc1)c1ccco1	nt	nt	nt	-8.6	2.9	0.3
NC1=NCC(Cc2ccc(O)cc2)N1CCCCC1CCCCC1 (centres undefined)	nt	nt	nt	-8.0	100.7*	100.4*
COc1ccccc1C=NNC(=O)c1ccc(C)nc1	nt	nt	nt	1.4	4.9	12.1
CN1/C(=C\C(=O)Nc2ccc(Cl)cc2)C(C)(C)c2ccccc21	nt	-25.7	0.1	-2.4	94.0*	96.9*
CC1CCCC(C)N1N=Cc1ccc(Cl)cc1 (centres undefined)	nt	nt	nt	nt	3.5	5.0
COc1ccc(N(CC(=O)NN=Cc2cc3ccc(OC)cc3nc2Cl)S(=O)(=O)c2ccccc2)cc1	nt	nt	nt	-2.1	9.9	3.8
COc1ccc(C=C2SC(=S)NC2=O)c(OC)c1OC	nt	0.9	2.6	nt	nt	nt
O=C(NC(=S)Nc1cccc(O)c1)c1cncc(Br)c1	nt	3.6	0.9	8.7	3.1	20.2
O=C(c1ccc2c(c1)N(Cc1ccccc1)C(=O)c1ccccc1S2)N1CCCC1	2.1	18.2	34.3*	-2.2	3.7	-1.5
N#C/C(C(N)=O)=c1/ccc2c(c1)N1C3=C(CCCC3)CC3CCCCC31N=2 (centres undefined)	34.4	nt	nt	nt	nt	nt
C=CCOC(=O)C1=CC(c2coc3ccccc3c2=O)C(CCCO)C(OCC)O1 (centres undefined)	nt	nt	nt	6.0	3.3	0.6
Cc1ccccc1CC1(CO)CCCN(C(=O)c2ccccc2Cl)C1 (centres undefined)	nt	28.9	1.1	-1.9	12.8	-4.3
CC1CC(=O)N(c2ccc(NCCc3ccccc3)c([N+](=O)[O-])c2)C1=O (centres undefined)	-2.2	16.4	0.8	8.0	5.1	2.9
COc1cccc(-c2cc(C(F)(F)F)nc(N3CCC(C)CC3)n2)c1	-2.9	17.4	nt	-2.1	-1.6	94.4*
NC1=NCC(Cc2ccc(O)cc2)N1CCc1cccc2ccccc12 (centres undefined)	nt	nt	nt	-0.1	76.3	100.4*!
O=C(NN=Cc1ccco1)c1cncc(Br)c1	nt	nt	nt	-8.4	3.4	2.0
COc1cc(NS(=O)(=O)c2ccc(Nc3nc(-c4ccccn4)cs3)cc2)nc(OC)n1	nt	-12.5	1.1	-3.5	-3.1	89.5*
Cc1ccc(NC(=O)C(OC(=O)c2ccc(C=O)cc2)c2ccccc2)cc1Cl (centres undefined)	nt	-8.6	nt	9.3	-13.4	89.6*
Cc1ccc(N(CCC#N)C(=O)CCl)cc1C	0.0	-1.3	-0.4	38.5*	6.6	3.7
CC(Oc1ccc(Cl)cc1C(N)=O)C(=O)N1CCc2ccccc21 (centres undefined)	3.7	7.8	0.1	-5.1	1.4	-2.2
